# Assay results taken from paper PMC4336329 (PLoS ONE, 2015).
# Among all 310,000 compounds or so, about 2,200 (0.71%) showed an effect of 50% or more. The effect is printed as a negative number. The list comes from a sample in which strong results are over-represented; it also holds similar structures and randomly drawn compounds.
# Target: human ether-à-go-go-related gene (hERG) potassium channel (human, UniProt Q12809)
# Experiment: primary screen, population patch clamp on CHO cells stably expressing hERG; higher = less effect of the substance
# Sequence of human ether-à-go-go-related gene (hERG) potassium channel (Q12809 whole entry, looked up): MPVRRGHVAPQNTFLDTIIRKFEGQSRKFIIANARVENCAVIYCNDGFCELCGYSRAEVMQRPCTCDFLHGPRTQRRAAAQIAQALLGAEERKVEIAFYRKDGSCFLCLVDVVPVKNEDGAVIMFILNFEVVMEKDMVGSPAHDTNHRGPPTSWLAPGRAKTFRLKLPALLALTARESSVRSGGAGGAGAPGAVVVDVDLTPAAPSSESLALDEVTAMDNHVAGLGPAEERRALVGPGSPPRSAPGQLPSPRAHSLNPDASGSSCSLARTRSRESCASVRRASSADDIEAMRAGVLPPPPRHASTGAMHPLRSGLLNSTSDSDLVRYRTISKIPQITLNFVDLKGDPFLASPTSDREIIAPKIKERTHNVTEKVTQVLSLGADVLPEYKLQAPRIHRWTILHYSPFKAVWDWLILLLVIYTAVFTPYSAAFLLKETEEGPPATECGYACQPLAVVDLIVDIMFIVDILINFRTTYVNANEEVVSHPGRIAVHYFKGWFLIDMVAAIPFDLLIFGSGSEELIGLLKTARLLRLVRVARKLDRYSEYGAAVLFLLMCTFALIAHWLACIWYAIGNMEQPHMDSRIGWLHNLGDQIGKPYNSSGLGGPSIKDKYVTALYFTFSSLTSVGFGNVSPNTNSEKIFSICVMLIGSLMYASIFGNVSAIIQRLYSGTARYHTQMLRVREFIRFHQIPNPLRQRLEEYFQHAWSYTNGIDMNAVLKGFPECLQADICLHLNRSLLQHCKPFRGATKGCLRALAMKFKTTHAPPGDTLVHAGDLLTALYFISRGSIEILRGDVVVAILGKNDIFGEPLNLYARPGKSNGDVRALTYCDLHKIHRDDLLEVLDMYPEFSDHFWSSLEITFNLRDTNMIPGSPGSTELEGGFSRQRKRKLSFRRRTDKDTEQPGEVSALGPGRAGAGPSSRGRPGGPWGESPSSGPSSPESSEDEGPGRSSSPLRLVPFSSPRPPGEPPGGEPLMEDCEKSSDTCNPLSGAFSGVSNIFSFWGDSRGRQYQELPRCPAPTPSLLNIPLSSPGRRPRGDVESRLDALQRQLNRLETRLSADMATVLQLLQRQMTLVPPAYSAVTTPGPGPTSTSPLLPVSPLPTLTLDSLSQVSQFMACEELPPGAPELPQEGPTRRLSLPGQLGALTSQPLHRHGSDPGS
row,SMILES,"hERG current change (%, negative = inhibition) at 1uM [%]"
1,COC(=O)c1ccsc1NC(=O)CN1CCN(Cc2ccc3c(c2)OCO3)CC1,-59.7
2,Cl.Clc1ccc(CN2C3=NCCN3c3ccccc32)cc1,-40.4
3,CCOC(=O)C1CCN(CC(=O)c2c(C)[nH]c3cc(C)ccc23)CC1,-26.8
4,CC(=O)Nc1ccc(SC[C@H](CC(C)C)N2CCN(CCc3ccccc3)CCC2=O)cc1,-26.2
5,CCn1nc(C(=O)NNC(=O)c2ccccc2OCc2c(C)noc2C)c2ccccc2c1=O,9.55
6,O=C(O)C(=O)O.OC(COCc1ccco1)CN1CCN(c2ccccc2)CC1 (centres unmarked),3.71
7,CCOc1ccc(NC(=O)CN(C)C(=O)c2ccc(-c3ccc(C(C)=O)cc3)o2)cc1OCC,10.5
8,CC(C)(C)OC(=O)N1CCC(c2cc(-c3cccs3)n[nH]2)CC1,4.89
9,Cc1nnc(SCC(=O)Nc2sc3c(c2C(N)=O)CCC(C)C3)[nH]c1=O (centres unmarked),10.6
10,CCOCCCNS(=O)(=O)c1ccc2c(c1)oc(=O)n2CC(=O)OCC,10.3
11,COc1ccc(OC)c(-n2c(CNC3CCN(Cc4ccccc4)CC3)nc3ccccc3c2=O)c1,-69.9
12,COc1ccc(OCC(=O)Nc2c(C(=O)N(CCN(C)C)Cc3ccco3)oc3ccccc23)cc1,-82.2
13,COc1cc(OC)c2ccc(=O)oc2c1C(CCN1CCCC1)c1ccc2c(c1)OCO2 (centres unmarked),-7.33
14,CC(=O)/C(=C\N(C)C)Sc1ccc(C)cc1,27.2
15,c1csc(-c2nc(N3CCOCC3)c3ccccc3n2)c1,5.11
16,CCCN1CCN(CCCNC(=O)c2ccc3c(c2)NC(=O)c2ccccc2S3)CC1,9.21
17,O=C1CSC2(CCCCC2)N1CCO,12.4
18,CCn1c(/C=C/Nc2ccccc2)[n+](CC)c2cc(Cl)c(Cl)cc21.[I-],-87.2
19,CCCCN1C(Nc2ccccc2)=NC[C@@H]1Cc1ccccc1,-44.2
20,Cc1ccc(CN2C(=O)CSC2c2ccc(F)cc2)cc1 (centres unmarked),12.2

row,SMILES,"hERG current change (%, negative = inhibition) at 1uM [%]"
1,Cl.c1ccc(CNc2c3c(nc4ccccc24)CCC3)cc1,-75.8
2,COc1ccc(C)cc1S(=O)(=O)N(CC(=O)N1CCOCC1)c1cc(C)cc(C)c1,-52
3,COC(=O)c1ccc(NC(=O)CCN2CCN(CCC(=O)Nc3ccc(C(=O)OC)cc3)CC2)cc1,1.76
4,CSCCC(NC(=O)c1ccc(Cl)cc1)C(=O)OCC(=O)Nc1ccc(C#N)cc1 (centres unmarked),-1.39
5,COc1ccc(-c2n[nH]c(C)c2-c2ccc(Cl)cc2)c(O)c1,10.2
6,CN(C)C1=NC[C@H](Cc2ccccc2)N1CCC1CCCC1,-19.7
7,O=C(CN1C(=O)c2cccnc2Oc2ccc(Cl)cc21)Nc1ccc(F)cc1,14.1
8,COC(=O)c1cc(NC(=O)Cc2ccc(OC)cc2)cc(C(=O)OC)c1,14.7
9,COc1ccc(CN2CCOCCOCCOCCOCCOCC2)cc1,7.46
10,CC(C)CNS(=O)(=O)c1ccc(CCC(=O)N2CCN(c3ccc(F)cc3)CC2)cc1,-9.44
11,Cl.c1ccc(N2CCN(c3nc(NCc4ccco4)c4ccccc4n3)CC2)cc1,-9.89
12,O=c1[nH]c(CN2CCN(C/C=C/c3ccccc3)CC2)nc2ccccc12,-52.6
13,COc1ccc(S(=O)(=O)Nc2ccc(Cc3ccncc3)cc2)cc1C,0.33
14,CC1CCC(C(C)C)C(OC(=O)Cn2c(-c3ccc(F)cc3)[n+](C)c3ccccc32)C1.[Cl-] (centres unmarked),-53.9
15,Cc1ccc(S(=O)(=O)Nc2cccc(Cl)c2)cc1NC(=O)c1cccnc1,5.21
16,CC(C)CCN1CCN(Cc2ccc3nsnc3c2)CC1CCO (centres unmarked),-21.3
17,COc1ccc(C2SCC(=O)N2CCc2ccc(OC)c(OC)c2)cc1 (centres unmarked),-1.68
18,CC1CCC(C(C)C)C(OC(=O)COC(=O)c2cccn2C)C1 (centres unmarked),17.6
19,O=C(COC(=O)c1ccco1)NCC1CCCO1 (centres unmarked),-0.29
20,COc1ccc(N2CCc3c(C)nc4c(OC)cccc4c32)cc1,-28.3

row,SMILES,"hERG current change (%, negative = inhibition) at 1uM [%]"
1,CCCCn1c(N)c(N(CC(C)C)C(=O)C2CCN(S(=O)(=O)c3ccc(C)cc3C)CC2)c(=O)[nH]c1=O,2.62
2,Cc1ccc(N2C(=O)N(CC(=O)Nc3ccc(C)cc3C)C(=O)C2C)cc1 (centres unmarked),7.69
3,O=C(Cn1nc(C(F)(F)F)cc1C1CC1)Nc1ccccc1F,16.1
4,C/C(=N/NC(=O)Cc1ccccc1)c1ccc(C)s1,11.5
5,CCOc1ccccc1N1CCN(CC(O)COCc2cccs2)CC1 (centres unmarked),-1.54
6,Cc1cccc(-n2nc([N+](=O)[O-])c(=NC3CCN(Cc4ccccc4)CC3)n2O)c1,-55.4
7,CCOC(=O)N1CCc2c(sc(NC(=O)CN3CCOCC3)c2C(=O)Nc2ccccc2)C1,-31.9
8,Cc1cc(=O)[nH]c(N/N=C/c2c(C)nn(-c3ccc(F)cc3)c2Cl)n1,-3.02
9,CCn1c(=NC(=O)CSCC(=O)Nc2nccs2)sc2ccccc21,2.45
10,N=c1c(C(=O)NCc2ccc(F)cc2)cc2c(=O)n3ccccc3nc2n1CC1CCCO1 (centres unmarked),-85.3
11,CCOC(=O)c1ccc(NC(=O)[C@@H](NC(N)=O)C(C)C)cc1,-0.13
12,c1ccc(C(c2nnnn2Cc2ccco2)N2CCN(c3nc4ccccc4s3)CC2)cc1 (centres unmarked),8.1
13,CCN(CC(=O)Nc1c(F)cccc1F)C(=O)/C=C/c1ccc2c(c1)OCO2,3.1
14,CC(NCC(=O)Nc1ccccc1C(=O)NC1CC1)c1ccc(F)cc1F (centres unmarked),1.42
15,CC(Oc1ccc(Cl)cc1Cl)c1ccnc(N)n1 (centres unmarked),16.2
16,Cc1ccccc1OCC(O)CN1CCN(c2ccc(Cl)cc2)CC1 (centres unmarked),-58.2
17,CCCn1c(=NC(=O)c2ccco2)c(C(=O)OCC)cc2c(=O)n3ccccc3nc21,-6.68
18,COc1ccc(C(=O)ON=C2CCN(c3ccc([N+](=O)[O-])cc3)CC2)cc1,-57.7
19,COCCCNC(=O)c1cc(C)nc2ccc(F)cc12,-1.73
